Measured values from PubChem BioAssay (NCI).
The panel holds about 83,000 compounds, 20% with a hit somewhere; the sample as a whole holds those more often.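 Each cell line was grown in a 96-well plate and treated with one concentration of compound for 48 hours. Values below 10 were considered active.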 The source made the active and inactive calls.

Test system: MCF7 breast
Experiment: NCI-60 one-dose screen, 48 h (100 = growth as untreated, 0 = no growth, -100 = all killed)
Details: 10 µM unless noted
Description: Growth inhibition of the MCF7 human tumor cell line is measured as a screen for anti-cancer activity. Cells are grown in 96 well plates and exposed to the test compound for 48 hours. Compounds are tested at a single concentration, which is 10^-5 M for most compounds. The reported endpoint is percent growth (GI% or GIPRCNT), where numbers from 0 - 100% represent growth inhibition, and numbers from -100% - 0 represent cell death. For example, a value of 40 represents 60% growth inhibition. A value of 0 means no net growth occurred over the course of the experiment. A value of -40 indicates 40% of cells at the beginning of the experiment died by the end of the experiment. A value of -100 means all cells are dead at the end of the experiment.
NCI-60 Human Tumor Cell Lines Screen was performed using the standard one-dose NCI protocol, which is described in more detail at https://dtp.cancer.gov/discovery_development/nci-60/default.htm.
Compounds with GIPRCNT values below 10 were considered active. Activity score was based on GIPRCNT using the following formula: […]
Score is 0 for GIPRCNT values of 100 or above, 50 for GIPRCNT values of 0, and 100 for GIPRCNT values of -100.

Question: How did the growth turn out when Cc1cc2c3ccc(C)[n+](C)c3ccc2n1C was run?
Answer: 57% (inactive)

Question: CN1CCCN(C(c2ccccc2)c2ccc(Cl)cc2)CC1 (stereo not given) was tested. Which growth did it give?
Answer: 80.6% (inactive)

Question: How did the growth turn out when N=C(N)c1nn(C2OC(CO)C(O)C2O)c2nc[nH]c(=O)c12 (stereo not given) was run?
Answer: 4.19% (active)

Question: ON1CCCC1 was tested. Which growth did it give?
Answer: 95% (inactive)

Question: With Cc1c(Cl)cccc1N=C=S as the molecule, how does the growth read?
Answer: 97.5% (inactive)

Question: With O=S(=O)(O)c1cccnc1 as the molecule, how does the growth read?
Answer: 99.9% (inactive)

Question: For COc1c(CNC(=O)CCl)cc2[nH]c(C)cc2c1CNC(=O)CCl, which growth is on record?
Answer: 36% (inactive)

Question: How did the growth turn out when Nc1ccccc1SC1CC(=O)N(c2ccc(Cl)c(Cl)c2)C1=O (stereo not given) was run?
Answer: 112% (inactive)

Question: With CCOC(=O)c1c[nH][nH]c1=O as the molecule, how does the growth read?
Answer: 92.4% (inactive)

Question: Which growth does the source give for Nc1ccc(F)cc1F here?
Answer: 96% (inactive)

Question: How did the growth turn out when O=Cc1c(O)c2ccccc2[nH]c1=O was run?
Answer: 95.7% (inactive)

Question: Which growth does the source give for CCOC(=O)Nc1nccs1 here?
Answer: 101% (inactive)

Question: Which growth does the source give for CC(=O)[C@@]1(O)CC[C@H]2[C@@H]3CC[C@@H]4CC(=O)CC[C@]4(C)[C@H]3[C@@H](O)C[C@@]21C here?
Answer: 93.6% (inactive)

Question: NS(=O)(=O)c1cc(=O)[nH]c(=O)[nH]1 was tested. Which growth did it give?
Answer: 101% (inactive)

Question: How did the growth turn out when CCCCCCCCCc1ccc(OC(C)=O)cc1 was run?
Answer: 102% (inactive)

Question: NCC(O)C(O)C(O)C(O)CO (stereo not given) was tested. Which growth did it give?
Answer: 97.1% (inactive)

Question: With CN1CCCN(C(c2ccccc2)c2ccc(Br)cc2)CC1 (stereo not given) as the molecule, how does the growth read?
Answer: 37.5% (inactive)

Question: How did the growth turn out when CC(C)c1ccccc1NC(=O)N1CCC(C(C)C)CC1 was run?
Answer: 97.5% (inactive)

Question: How did the growth turn out when COC(=O)c1ccc([N+](=O)[O-])c(C)c1 was run?
Answer: 91% (inactive)

Question: How did the growth turn out when CC(=O)OCC1CCC(COC(C)=O)CC1 (stereo not given) was run?
Answer: 90.9% (inactive)

Question: CC(CCC#N)(CCC#N)C(=O)c1ccccc1 was tested. Which growth did it give?
Answer: 95.9% (inactive)

Question: For CCOc1ccncc1[N+](=O)[O-], which growth is on record?
Answer: 100% (inactive)

Question: With CC1(C)OC2C(CO)OC(n3ccc(=O)[nH]c3=O)C2O1 (stereo not given) as the molecule, how does the growth read?
Answer: 97.7% (inactive)

Question: For CN(C)c1ccc(O)c2c1CC1CC3C(N(C)C)C(=O)C(C(N)=O)=C(O)C3(O)C(=O)C1=C2O (stereo not given), which growth is on record?
Answer: 53.4% (inactive)

Question: With CCOC(=O)C(COS(C)(=O)=O)(COS(C)(=O)=O)C(=O)OCC as the molecule, how does the growth read?
Answer: 98.7% (inactive)

Question: C1C[S+]2CC[S+]1CC2 was tested. Which growth did it give?
Answer: 103% (inactive)

Question: With C/C(=N\O)c1ccccn1 as the molecule, how does the growth read?
Answer: 99.9% (inactive)

Question: Which growth does the source give for CCNC(=O)Oc1ccc[nH]c1=O here?
Answer: 91.5% (inactive)

Question: With CCOC(=O)c1ccc(NC(C)=O)o1 as the molecule, how does the growth read?
Answer: 96.9% (inactive)

Question: How did the growth turn out when O=C(CCl)Nc1ccccc1SCc1cc(Cl)cc2c1OCOC2 was run?
Answer: 55.6% (inactive)

Question: For N#C/C(=C\c1ccc(C#N)cc1)C(=O)c1ccccc1, which growth is on record?
Answer: 97.5% (inactive)

Question: Which growth does the source give for CC(C)(N)CO[C@H]1C[C@H]2CC[C@@]1(C)C2(C)C here?
Answer: 92.5% (inactive)

Question: CC1CCC(C(C)(C)[N+](C)(C)C)CC1 (stereo not given) was tested. Which growth did it give?
Answer: 94.4% (inactive)

Question: For C[C@H](CCC[C@H](C)OS(=O)(=O)c1ccccc1)OS(=O)(=O)c1ccccc1, which growth is on record?
Answer: 101% (inactive)

Question: For Oc1cccc(CNC2CCCCC2)c1, which growth is on record?
Answer: 91.3% (inactive)

Question: With CC(CC(CCC(=O)O)(c1ccccc1)c1ccccc1)N(C)C (stereo not given) as the molecule, how does the growth read?
Answer: 91.2% (inactive)

Question: COC1OC(C(COC(C)=O)OC(C)=O)C(OC(C)=O)C(OC(C)=O)C1OC(C)=O (stereo not given) was tested. Which growth did it give?
Answer: 96% (inactive)

Question: Which growth does the source give for Oc1ccc(CCC2CCNc3ccccc32)cc1 (stereo not given) here?
Answer: 98.6% (inactive)

Question: Which growth does the source give for C=C1C(=O)C2CCC1C2 (stereo not given) here?
Answer: 109% (inactive)

Question: Which growth does the source give for O=S(Cc1ccccc1)/C(=C/NC(=S)Nc1ccccc1)c1ccccc1 (stereo not given) here?
Answer: 102% (inactive)
